Inconclusive results are not listed. Calls of active or inactive are those of the source. Calls come from the whole dose curve; as a rule, active = well fitted curve in the direction sought with a large enough effect; inconclusive = small, poorly fitted or top-dose-only effect, or another doubt; inactive = no such curve, though single readings can be large; an effect the other way counts as inactive or inconclusive.
% is set by controls: 0 for no effect and ±100 for the full control effect.

One assay in a line: G06 Cancer Cell Toxicity qHTS against the NCATS CANVASS Library (AID 1347368). Note: nearly all actives have a fitted effect of over 60% in size. Note: potency is the fitted concentration of half-maximal effect. Conditions: G06 dog glioma cells, viability ATP luminescence, 72 h; series mostly up to 46.1 µM; activity change, negative = cytotoxic: at the top concentration. The essentials:
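Cells were plated at 500 per well, then compounds were added over an 11-point range. After 72 hr at 37C, CellTiterGlo was added and luminescence measured as ATP content.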
With `CC1=CC2CC[C@@H]3[C@@H](C)C[C@H](C)[C@@H](C1)N23` (some centres not stated), the compound was called inactive.

As to `CC=C1CN(C=O)[C@H]2C[C@@H]1[C@@H](C(=O)OC)[C@@]13CCOC21Nc1ccccc13` (some centres not stated), the “activity change, negative = cytotoxic” value is -15.5% (inactive).

As to `C[C@@H]1CC[C@@H](c2ccoc2)N2C[C@@]3(CC[C@@H]12)CS[C@@]1(CC[C@H]2[C@H](C)CC[C@@H](c4ccoc4)N2[C@@H]1O)C3`, the Potency was 7.43 µM (active).

On to `CCN1C[C@]2(C)CC[C@@H](O)[C@]34C1[C@H](C[C@H]23)C12CCC(CC14)[C@](O)(CO)[C@H]2O` (some centres not stated), for which the “activity change, negative = cytotoxic” value was -12.5% (inactive).

As for `CO[C@@H](/C=C/CC/C=C/C(=O)O)[C@@H](O)[C@H](C)[C@@H](O)/C(C)=C/[C@H](C)C(=O)CCCC1CC(=O)NC(=O)C1`, the “activity change, negative = cytotoxic” value is 2.73% (inactive).

Regarding `CCCC[C@@H]1CC[C@H]2CCCC(CCC)N12` (some centres not stated), the “activity change, negative = cytotoxic” value is -8.57% (inactive).

Take `CO[C@@H](/C=C/CC/C=C/C(=O)O)[C@@H](O)[C@H](C)/C=C(\C)[C@@H](O)[C@H](C)C(=O)CCCC1CC(=O)NC(=O)C1`: the “activity change, negative = cytotoxic” value was -2.18% (inactive).

On to `O=C(c1ccccc1O)c1[nH]c(Cl)c(Cl)c1-n1c(C(=O)c2ccccc2O)cc(Cl)c1Cl`, for which the Potency was 5.9 µM (active).

In the case of `CC[C@@H]1CN2CC[C@@]3(O)C(=Nc4cccc(OC)c43)[C@@H]2C[C@@H]1/C(=C\OC)C(=O)OC`, the “activity change, negative = cytotoxic” value was -19.1% (inactive).

Consider `c1ccc2c3c([nH]c2c1)CNCC3`, for which the “activity change, negative = cytotoxic” value is -28.8% (inactive).

For the compound `CCCCC[C@@H]1OC(=O)[C@@H](C)N(C)C(=O)[C@H](CCCCC)OC(=O)C(C)N(C)C(=O)[C@H](CCCCC)OC(=O)[C@@H](C)N(C)C(=O)[C@H](CCCCC)OC(=O)C(C)N(C)C1=O` (some centres not stated), the Potency is 18.7 µM (active).

As to `CC1=CC(=O)C2=C(C)C[C@H](O)[C@@H]3[C@H](OC(=O)[C@@H]3C)[C@@H]12`, the “activity change, negative = cytotoxic” value is 2.8% (inactive).

With `CCC(=O)CCCCC[C@@H]1NC(=O)[C@H]2CCCCN2C(=O)[C@H]([C@@H](C)CC)NC(=O)[C@H](Cc2cn(OC)c3ccccc23)NC1=O`, the Potency was 0.743 µM (active).

Another assay is described as follows: MCF7 Cancer Cell Toxicity qHTS against the NCATS CANVASS Library (AID 1347369). Note: potency is the fitted concentration of half-maximal effect. Conditions: MCF7 viability, ATP luminescence (CellTiter-Glo), 72 h; series mostly up to 46 µM; activity change, negative = cytotoxicity: at the top concentration. The essentials:
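Luminescent ATP signal (CellTiterGlo) served as the cytotoxicity read-out after MCF7 breast cancer cells had been incubated 72 hr at 37C with natural products in an 11-point titration.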
Turning to `CC1=CC2CC[C@@H]3[C@@H](C)C[C@H](C)[C@@H](C1)N23` (some centres not stated), the “activity change, negative = cytotoxicity” value is -7.07% (inactive).

For the compound `CC=C1CN(C=O)[C@H]2C[C@@H]1[C@@H](C(=O)OC)[C@@]13CCOC21Nc1ccccc13` (some centres not stated), the call was inactive.

Turning to `C[C@@H]1CC[C@@H](c2ccoc2)N2C[C@@]3(CC[C@@H]12)CS[C@@]1(CC[C@H]2[C@H](C)CC[C@@H](c4ccoc4)N2[C@@H]1O)C3`, the Potency is 11.7 µM (active).

Consider `CCN1C[C@]2(C)CC[C@@H](O)[C@]34C1[C@H](C[C@H]23)C12CCC(CC14)[C@](O)(CO)[C@H]2O` (some centres not stated), for which the compound was called inactive.

Take `CO[C@@H](/C=C/CC/C=C/C(=O)O)[C@@H](O)[C@H](C)[C@@H](O)/C(C)=C/[C@H](C)C(=O)CCCC1CC(=O)NC(=O)C1`: the outcome was inactive.

For `CCCC[C@@H]1CC[C@H]2CCCC(CCC)N12` (some centres not stated), the compound was classed as inactive.

With `C[C@]12CC(O)C3[C@@H](CCC4C[C@@H](O)CC[C@@]43CO)[C@@]1(O)CCC2C1=CC(=O)OC1` (some centres not stated), the “activity change, negative = cytotoxicity” value is -8.13% (inactive).

For `CO[C@@H](/C=C/CC/C=C/C(=O)O)[C@@H](O)[C@H](C)/C=C(\C)[C@@H](O)[C@H](C)C(=O)CCCC1CC(=O)NC(=O)C1`, the “activity change, negative = cytotoxicity” value is -14.4% (inactive).

Take `CC[C@@H]1CN2CC[C@@]3(O)C(=Nc4cccc(OC)c43)[C@@H]2C[C@@H]1/C(=C\OC)C(=O)OC`: the “activity change, negative = cytotoxicity” value was -22.7% (inactive).

Turning to `c1ccc2c3c([nH]c2c1)CNCC3`, the “activity change, negative = cytotoxicity” value is -0.116% (inactive).

For the compound `CNCCc1ccccc1`, the compound was called inactive.

Regarding `CO[C@H](c1ccccc1)[C@H]1NC(=O)C(C)NC(=O)C(C[C@@H](C)CO)N(C)C(=O)[C@@H](C(O)c2cn(C(C)(C)C3CO3)c3ccccc23)NC(=O)C(C(C)C=C(C)C)NC(=O)C(CC(C)C)N(C)C(=O)C(C(C)C)NC1=O` (some centres not stated), the “activity change, negative = cytotoxicity” value is -4.6% [at 27.5 µM] (inactive).

For `CC1=CC(=O)C2=C(C)C[C@H](O)[C@@H]3[C@H](OC(=O)[C@@H]3C)[C@@H]12`, the compound was called inactive.

For `CCN1C[C@]2(C)CC[C@H](O)[C@]34C1C(C[C@H]23)[C@@]12CC[C@H](CC14)[C@](O)(COC(=O)c1ccc(OC)c(OC)c1)[C@H]2O` (some centres not stated), the result was inactive.

With `CCC(=O)CCCCC[C@@H]1NC(=O)[C@H]2CCCCN2C(=O)[C@H]([C@@H](C)CC)NC(=O)[C@H](Cc2cn(OC)c3ccccc23)NC1=O`, the call was inactive.

Another assay is described as follows: qHTS for ATAD5 Antagonist screened against the NCATS CANVASS Library (AID 1347370).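 Note: HEK293T cells carrying an ATAD5 luciferase reporter co-treated with 10 µM 5-fluorouridine; nearly all actives have a fitted effect of over 65% in size.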 The following applies: HEK293T-ATAD5-luc, 5-FUrd stimulated, luminescence, 16 h; series mostly up to 46.1 µM; activity change, negative = inhibition: at the top concentration. The method in brief: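 Compounds (11-point) co-dosed with 10 µM 5-FUrd for 16 h at 37 °C onto HEK293T-ATAD5 luciferase reporter cells. Viability measured by CellTiter-Fluor fluorescence, then ATAD5 reporter signal by luminescence.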
With `CC1=CC2CC[C@@H]3[C@@H](C)C[C@H](C)[C@@H](C1)N23` (some centres not stated), the “activity change, negative = inhibition” value is 6.33% (inactive).

In the case of `CC=C1CN(C=O)[C@H]2C[C@@H]1[C@@H](C(=O)OC)[C@@]13CCOC21Nc1ccccc13` (some centres not stated), the “activity change, negative = inhibition” value is -14.4% (inactive).

In the case of `CCN1C[C@]2(C)CC[C@@H](O)[C@]34C1[C@H](C[C@H]23)C12CCC(CC14)[C@](O)(CO)[C@H]2O` (some centres not stated), the “activity change, negative = inhibition” value was 10.4% (inactive).

As to `CO[C@@H](/C=C/CC/C=C/C(=O)O)[C@@H](O)[C@H](C)[C@@H](O)/C(C)=C/[C@H](C)C(=O)CCCC1CC(=O)NC(=O)C1`, the “activity change, negative = inhibition” value is -0.592% (inactive).

As for `CCCC[C@@H]1CC[C@H]2CCCC(CCC)N12` (some centres not stated), the “activity change, negative = inhibition” value is -6.27% (inactive).

Take `C[C@]12CC(O)C3[C@@H](CCC4C[C@@H](O)CC[C@@]43CO)[C@@]1(O)CCC2C1=CC(=O)OC1` (some centres not stated): the “activity change, negative = inhibition” value was -1.94% (inactive).

Take `CO[C@@H](/C=C/CC/C=C/C(=O)O)[C@@H](O)[C@H](C)/C=C(\C)[C@@H](O)[C@H](C)C(=O)CCCC1CC(=O)NC(=O)C1`: the “activity change, negative = inhibition” value is 82.3% (inactive).

On to `CC[C@@H]1CN2CC[C@@]3(O)C(=Nc4cccc(OC)c43)[C@@H]2C[C@@H]1/C(=C\OC)C(=O)OC`, for which the “activity change, negative = inhibition” value is -7.57% (inactive).

Take `c1ccc2c3c([nH]c2c1)CNCC3`: the “activity change, negative = inhibition” value is -10.5% (inactive).

`CNCCc1ccccc1`: the “activity change, negative = inhibition” value is -8.8% (inactive).

For the compound `CO[C@H](c1ccccc1)[C@H]1NC(=O)C(C)NC(=O)C(C[C@@H](C)CO)N(C)C(=O)[C@@H](C(O)c2cn(C(C)(C)C3CO3)c3ccccc23)NC(=O)C(C(C)C=C(C)C)NC(=O)C(CC(C)C)N(C)C(=O)C(C(C)C)NC1=O` (some centres not stated), the “activity change, negative = inhibition” value was -17.7% [at 27.5 µM] (inactive).

For `CC1=CC(=O)C2=C(C)C[C@H](O)[C@@H]3[C@H](OC(=O)[C@@H]3C)[C@@H]12`, the “activity change, negative = inhibition” value is 85.6% (inactive).

As for `CCN1C[C@]2(C)CC[C@H](O)[C@]34C1C(C[C@H]23)[C@@]12CC[C@H](CC14)[C@](O)(COC(=O)c1ccc(OC)c(OC)c1)[C@H]2O` (some centres not stated), the “activity change, negative = inhibition” value is -4.32% (inactive).

As for `CCC(=O)CCCCC[C@@H]1NC(=O)[C@H]2CCCCN2C(=O)[C@H]([C@@H](C)CC)NC(=O)[C@H](Cc2cn(OC)c3ccccc23)NC1=O`, the “activity change, negative = inhibition” value is 71.9% (inactive).

(Values after PubChem BioAssay (NCATS).)
